This passage reports activity (protection/inhibition) results from PubChem BioAssay AID651871 (Sanford-Burnham Center for Chemical Genomics, 2012).

Where “and” joins values, the source holds several entries; their conditions need not be identical. Equal values may be shown once.

In the test the test system is H9c2. Kind of test: protection of cardiomyocytes from stress damage, SAR follow-up, cell-based, panel, H9c2 and HL-1, ATP luminescence, set 2 (AID 651871).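 Also: cells exposed to stressor for 2 h before ATP readout; reference of the scale not given here.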 The settings on record: H9c2/HL-1 cardiomyocytes, H2O2 oxidative stress; with H2O2, run 4, at 79 µM (top of the series).
Take `COc1ccc2nc(-c3cc(OC)c(OC)c(OC)c3)cc(C(=O)NCC(=O)Nc3ccc(C(C)=O)cc3)c2c1`: the activity (protection/inhibition) was 86.1% and 56.6%.
On to `COc1cc(-c2cc(C(=O)Nc3cccc(C(=O)NCc4ccccc4)c3)c3ccccc3n2)cc(OC)c1OC`, for which the activity (protection/inhibition) was determined as 87.2%.
Regarding `CCOC(=O)c1cccc(NC(=O)CNC(=O)c2cc(-c3cc(OC)c(OC)c(OC)c3)nc3ccccc23)c1`, the activity (protection/inhibition) was found to be 115%.
As to `COc1ccc2c(c1OC)C(=O)N1c3ccccc3C(=O)N(Cc3cccc(Cl)c3Cl)C21` (centres undefined), the activity (protection/inhibition) was 52.4% and 40.9%.
